In PubChem BioAssay (Tox21):
Records with an inconclusive call do not appear. Calls of active or inactive are those of the source. Unless noted, calls follow the shape of the dose curve; as a rule, active = well fitted curve in the direction sought with a large enough effect in the repeat runs; inconclusive = weak or mixed curves; inactive = no such curve, though single readings can be large; an effect the other way counts as inactive or inconclusive.

Assays:
[1] = qHTS assay to identify small molecule agonists of the estrogen receptor alpha (ER-alpha) signaling pathway in the presence of an antagonist - cell viability counter screen (AID 1259386);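 also: series mostly up to about 92 µM; cells exposed to compounds for 22 h at 37 °C before the viability read; nearly all actives have a fitted effect of over 30% in size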
How it was run: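 Cells are starved of estrogens for 5 days in charcoal-stripped serum, seeded for 24hr and co-treated with ICI-182,780 (10.0nM final) and test compounds. After 22hr at 37C, viability is read as CellTiter-Fluor fluorescence.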

[2] = target: Progesterone receptor (Homo sapiens) (UniProt P06401); assay: qHTS assay to identify small molecule agonists of the progesterone receptor (PR) signaling pathway (AID 1346784; calls by dose curve; also: nearly all actives have a fitted effect of over 30% in size)
Chain of Progesterone receptor (Homo sapiens) (P06401 whole entry, looked up): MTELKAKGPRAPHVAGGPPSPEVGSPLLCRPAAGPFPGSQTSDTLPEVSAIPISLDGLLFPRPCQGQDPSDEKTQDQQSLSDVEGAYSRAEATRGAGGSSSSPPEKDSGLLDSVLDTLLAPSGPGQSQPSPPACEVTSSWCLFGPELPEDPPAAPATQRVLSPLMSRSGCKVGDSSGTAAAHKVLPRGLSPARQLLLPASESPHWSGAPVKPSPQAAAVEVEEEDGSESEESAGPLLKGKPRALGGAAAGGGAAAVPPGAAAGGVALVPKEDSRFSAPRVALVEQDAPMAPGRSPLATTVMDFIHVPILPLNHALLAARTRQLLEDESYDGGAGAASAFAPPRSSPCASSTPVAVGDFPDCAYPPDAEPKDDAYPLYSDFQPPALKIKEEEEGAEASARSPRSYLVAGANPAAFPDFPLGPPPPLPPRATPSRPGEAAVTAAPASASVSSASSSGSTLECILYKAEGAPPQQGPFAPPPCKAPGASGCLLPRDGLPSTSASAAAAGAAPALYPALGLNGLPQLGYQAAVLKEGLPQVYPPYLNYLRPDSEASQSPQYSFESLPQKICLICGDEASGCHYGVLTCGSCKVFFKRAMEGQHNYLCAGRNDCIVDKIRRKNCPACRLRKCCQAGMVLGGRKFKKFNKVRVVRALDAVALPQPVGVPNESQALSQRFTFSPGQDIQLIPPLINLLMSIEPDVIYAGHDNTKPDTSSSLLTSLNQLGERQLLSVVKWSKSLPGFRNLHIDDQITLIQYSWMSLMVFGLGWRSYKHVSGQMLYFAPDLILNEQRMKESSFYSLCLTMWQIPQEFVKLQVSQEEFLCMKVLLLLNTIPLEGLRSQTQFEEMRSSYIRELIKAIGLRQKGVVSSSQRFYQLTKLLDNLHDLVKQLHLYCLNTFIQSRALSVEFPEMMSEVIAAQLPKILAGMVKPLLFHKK
How it was run: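 PR-UAS-bla HEK 293T cells carrying a UAS-driven beta-lactamase reporter were seeded in medium with 2% charcoal-stripped FBS, preincubated 6 hr at 37C, then exposed to compounds in DMSO for 16 hr; agonism was read by LiveBLAzer B/G FRET fluorescence.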

[3] = target: Progesterone receptor (Homo sapiens) (UniProt P06401); assay: qHTS assay to identify small molecule antagonists of the progesterone receptor (PR) signaling pathway (AID 1346795; active = well fitted inhibition curve with a large enough effect in the signal ratio in the repeat runs, not every such curve was filed as active; the % refers to the signal ratio)
How it was run: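 PR-UAS-bla HEK293T cells carrying a UAS-driven beta-lactamase reporter were plated in medium with 2% charcoal-stripped FBS and rested 6 hr at 37C. Compounds were added with 1 nM R5020 (final) for 16 hr, then FRET substrate loaded 2 hr at room temperature.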

[4] = qHTS assay to identify small molecule antagonists of the progesterone receptor (PR) signaling pathway - cell viability counter screen (AID 1346798); also: series mostly up to about 92 µM; nearly all actives have a fitted effect of over 50% in size
How it was run: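 PR-UAS-bla HEK293T cells in medium with 2% charcoal-stripped FBS were treated with compounds plus R5020 for 16 hr at 37C. Cell viability was then read by CellTiter-Glo luminescence after 30 min at room temperature in the same wells.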

[5] = qHTS assay to identify small molecule agonists of the progesterone receptor (PR) signaling pathway - cell viability counter screen (AID 1346799; calls by dose curve; also: nearly all actives have a fitted effect of over 45% in size)
How it was run: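 PR-UAS-bla HEK293T cells, 3,000 per well in medium with 2% charcoal-stripped FBS, were preincubated 6 hr at 37C, then exposed to compounds for 16 hr; viability was read as CellTiter-Glo luminescence after 30 min at room temperature.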

[6] = qHTS assay to identify small molecule antagonists of the TGF-beta/Smad signaling pathway - cell viability counter screen (AID 1346824); also: nearly all actives have a fitted effect of over 50% in size
How it was run: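 SBE-bla HEK 293T cells, incubated overnight, then compound plus 0.25 ng/mL TGF-beta1 (stock added) for 5 hr at 37 C. Viability was read in the same wells by CellTiter-Glo luminescence after 30 min at room temperature.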

[7] = qHTS assay to identify small molecule agonists of the TGF-beta/Smad signaling pathway - cell viability counter screen (AID 1346829); also: top concentration of the series differs between compounds; nearly all actives have a fitted effect of over 45% in size
How it was run: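 Tox21 qHTS format: SBE-bla HEK 293T cells treated with DMSO-dissolved compounds for 5 hr; CellTiter-Glo luminescence after 30 min at room temperature.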

[8] = qHTS assay to identify small molecule agonists of the TGF-beta/Smad signaling pathway (AID 1346859; active = well fitted activation curve with a large enough effect in the signal ratio in the repeat runs, not every such curve was filed as active; the % refers to the signal ratio; also: series mostly up to about 77 µM)
How it was run: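 HEK 293T cells stably carrying a beta-lactamase reporter driven by the Smad binding element were seeded overnight, exposed to DMSO-dissolved compounds for 5 hr at 37 C, 5% CO2, then loaded with FRET substrate for 2 hr at room temperature.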

[9] = target: Thyrotropin-releasing hormone receptor (Homo sapiens) (UniProt P34981); assay: qHTS assay to identify small molecule antagonists of the thyrotropin-releasing hormone receptor (TRHR) signaling pathway (AID 1346877; active = well fitted inhibition curve with a large enough effect in the repeat runs, not every such curve was filed as active; also: series mostly up to about 51 µM)
Chain of Thyrotropin-releasing hormone receptor (Homo sapiens) (P34981 whole entry, looked up): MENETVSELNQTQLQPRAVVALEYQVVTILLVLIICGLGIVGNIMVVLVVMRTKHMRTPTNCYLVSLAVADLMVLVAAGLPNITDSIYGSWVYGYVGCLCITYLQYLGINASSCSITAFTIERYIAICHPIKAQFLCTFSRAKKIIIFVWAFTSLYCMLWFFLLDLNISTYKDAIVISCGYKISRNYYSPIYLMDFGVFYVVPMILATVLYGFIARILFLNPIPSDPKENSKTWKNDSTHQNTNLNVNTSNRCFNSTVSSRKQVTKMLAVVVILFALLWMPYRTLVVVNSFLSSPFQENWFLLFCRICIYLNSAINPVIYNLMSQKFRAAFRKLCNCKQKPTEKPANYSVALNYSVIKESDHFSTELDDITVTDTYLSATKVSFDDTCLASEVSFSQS
How it was run: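 Cells (TRHR-HEK293) are plated and kept 18 h at 37 °C/5% CO2. A calcium-sensitive dye is added for 2 h, compound follows for 5 min at room temperature, and TRH is then given at 1 nM final.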

[10] = target: Thyrotropin-releasing hormone receptor (Homo sapiens) (UniProt P34981); assay: qHTS assay to identify small molecule agonists of the thyrotropin-releasing hormone receptor (TRHR) signaling pathway (AID 1346891; calls by dose curve; also: series mostly up to about 58 µM)
How it was run: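 TRHR-expressing HEK293 cells were plated 18 h at 37 °C/5% CO2, loaded with calcium dye 2 h at 37 °C, then given compound in DMSO; fluorescence was read kinetically for 3 min at 1 s intervals.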

Measured: Potency

ClCC(Cl)(Cl)Cl
not listed: [8] | [9] | [10]
inactive: all other assays above

CN1CCC(N(Cc2ccccc2)c2ccccc2)CC1
inactive: all assays above

CC(C)COP(=O)(OCC(C)C)OCC(C)C
inactive: all assays above

CC(C=O)Cc1ccc2c(c1)OCO2 (stereo not given)
not listed: [9] | [10]
inactive: all other assays above

c1cc2c(c(N3CCNCC3)c1)OCCO2
inactive: all assays above

O=C1CN=C(c2ccccc2)c2cc([N+](=O)[O-])ccc2N1
inactive: all assays above

O=P(O)(Oc1ccccc1)Oc1ccccc1
inactive: all assays above

O=C1OC(=O)C2C1C1(Cl)C(Cl)=C(Cl)C2(Cl)C1(Cl)Cl (stereo not given)
inactive: all assays above

Nc1cnn(-c2ccccc2)c(=O)c1Cl
inactive: all assays above

CCC#N
inactive: all assays above

O=C(CCN1CC1)OCC(CO)(COC(=O)CCN1CC1)COC(=O)CCN1CC1
inactive: all assays above

CC1=NNC(=O)N(/N=C/c2cccnc2)C1
inactive: all assays above

N#CC(O)c1ccccc1 (stereo not given)
inactive: all assays above

COCC(=O)N(c1c(C)cccc1C)N1CCOC1=O
inactive: all assays above

CCc1cc2c(s1)-n1c(C)nnc1CN=C2c1ccccc1Cl
inactive: all assays above

CCOP(=O)(OCC)OP(=O)(OCC)OCC
inactive: all assays above

CC(C)[N+](=O)[O-]
inactive: all assays above

COc1cc(OC)nc(Sc2cccc(Cl)c2C(=O)O)n1
inactive: all assays above

ClC(Br)Br
inactive: all assays above

O=NN1CCN(N=O)CC1
inactive: all assays above

Cc1cnc[nH]1
inactive: all assays above

c1coc(-c2nc3ccccc3[nH]2)c1
inactive: all assays above

C=C(C)CN(CC)c1c([N+](=O)[O-])cc(C(F)(F)F)cc1[N+](=O)[O-]
inactive: all assays above

Cc1cccc(C#N)c1
inactive: all assays above

OCCBr
inactive: all assays above
